Where “and” joins values, the source holds several entries; their conditions need not be identical. Identical values can stand only once. About 5,700 (36%) of roughly 16,000 compounds were called active. Roughly 24% stayed inconclusive and do not appear here. The call rests on the fitted dose curve; in most records, active means well fitted curve in the direction sought with a large enough effect; inconclusive means small, poorly fitted or top-dose-only effect, or effect the other way; inactive means no such curve, though single readings can be large or run the other way. The list shows a part of the results. A structure can be active in one record and inactive in another.

In general, AC50 refers to the midpoint of the concentration-response curve, whichever way the signal moves.
On the % scale 0 is the no-effect control and ±100 the full control effect.

The target in the assay is Cytochrome P450 1A2 (Homo sapiens) (UniProt P05177). Nature of the assay: Cytochrome panel assay with activity outcomes. The settings on record: recombinant CYP, pro-luciferin dealkylation, luminescence, p450-cyp1a2; series mostly up to 57.1 µM; activity, negative = inhibition: at the top concentration.
Sequence of Cytochrome P450 1A2 (Homo sapiens) (P05177 whole entry, looked up): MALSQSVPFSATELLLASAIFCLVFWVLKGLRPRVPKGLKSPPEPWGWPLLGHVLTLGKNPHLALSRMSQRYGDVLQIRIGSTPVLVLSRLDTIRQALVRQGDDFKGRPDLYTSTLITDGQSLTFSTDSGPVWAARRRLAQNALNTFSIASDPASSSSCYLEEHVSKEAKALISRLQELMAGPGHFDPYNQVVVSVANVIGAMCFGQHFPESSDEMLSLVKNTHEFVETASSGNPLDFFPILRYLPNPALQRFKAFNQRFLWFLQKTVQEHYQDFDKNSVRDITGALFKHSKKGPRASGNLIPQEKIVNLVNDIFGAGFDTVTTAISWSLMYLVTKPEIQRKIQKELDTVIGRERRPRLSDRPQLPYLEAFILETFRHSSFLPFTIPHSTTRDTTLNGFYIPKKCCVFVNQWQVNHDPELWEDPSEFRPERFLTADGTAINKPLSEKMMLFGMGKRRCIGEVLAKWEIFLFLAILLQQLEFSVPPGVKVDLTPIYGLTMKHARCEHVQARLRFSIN
On to `NCCCCNCCCN`, for which the AC50 result is “inactive and 31.6 µM (active)”.
Turning to `COc1ccccc1C(=O)N1CCN(c2ccccn2)CC1`, the “activity, negative = inhibition” value is -22.5% (inactive).
On the same count and under the same terms, the value for `COc1cccc(Cn2c(=O)c(-c3cc(F)cc(F)c3)nc3cnc(N(C)C)nc32)c1` was -19.4% (inactive).
As for `Cc1ccc(N2C(=O)CSC2c2cccnc2)cc1F` (stereo unspecified), the AC50 was 15.8 µM (active).
For `Cc1c(NC(=O)C2CCN(S(=O)(=O)c3ccc(Cl)cc3)CC2)c(=O)n(-c2ccccc2)n1C`, the “activity, negative = inhibition” value is 15.2% (inactive).
As for `Cc1cccc(C)c1NC(=O)CCN1C(=O)C2C3CCC(C3)C2C1=O` (stereo unspecified), the “activity, negative = inhibition” value was 1.26% (inactive).
In the case of `O=C(Cn1cnc2ccccc2c1=O)NCCC(=O)Nc1ccc2c(c1)OCCO2`, the “activity, negative = inhibition” value was -28.5% (inactive).
For the molecule `C#CCSc1n[nH]c(-c2ccco2)n1`, the concentration at half-maximal activity (AC50) was 2 µM (active).
Same read-out and setting: the value for `CSc1nsc(SC)c1NC(=O)OCc1ccccc1` was 10 µM (active).
As to `Cc1ccccc1CNc1ncnc2c1ncn2[C@@H]1O[C@@H](CO)[C@H](O)[C@@H]1O`, the “activity, negative = inhibition” value is -18.9% (inactive).
`Cc1snc(SCC(=O)N/N=C(\N)COc2cccc(C(F)(F)F)c2)c1C#N`: the AC50 was 12.6 µM (active).
Regarding `Cc1cc(C(=O)CSC(=S)SC(C)(C)C)ccc1Cl`, the AC50 was 1.58 µM (active).
`FC(F)(F)c1nc(N2CCCC2)ncc1-c1nnnn1-c1ccccc1`: the “activity, negative = inhibition” value is -21.7% (inactive).
As to `C[C@@H](Cc1ccccc1)Nc1ncnc2c1ncn2[C@@H]1O[C@@H](CO)[C@H](O)[C@@H]1O`, the “activity, negative = inhibition” value is 1.16% (inactive).
Consider `O=C(CSc1nc2ccccc2[nH]1)Nc1c(F)cccc1F`, for which the AC50 was 8.91 µM (active).
Consider `CSc1ccc(S(=O)(=O)Nc2ccc3c4c(cccc24)CC3)cc1`, for which the AC50 was 25.1 µM (active).
Consider `NCCCNCCCCNCCCN`, for which the “activity, negative = inhibition” value was -3.62% (inactive).
With `O=S(=O)(NCCNC/C=C\c1ccc(Br)cc1)c1cccc2cnccc12`, the AC50 was 2 µM (active).
With `O=C(O)C1C2C=CC(C2)C1C(=O)N1CCN(C/C=C/c2ccccc2)CC1` (stereo unspecified), the “activity, negative = inhibition” value was -25.9% (inactive).
In the case of `c1cncc(-c2nccc(NCc3cccs3)n2)c1`, the AC50 is 0.2 µM (active).
With `c1ncc(-c2ccoc2)c(NC2CC2)n1`, the AC50 was 15.8 µM (active).
On the same count and under the same terms, the same measure for `Cc1cccc(CNc2ncncc2-c2ccccc2Cl)c1`: 3.16 µM (active).
On to `Fc1ccc(C2CC(c3ccco3)=NN2c2ccccc2)cc1` (stereo unspecified), for which the AC50 was 1.12 µM (active).
As to `CCCCOc1ccc(-c2nnn(CC(=O)c3c[nH]c4ccccc34)n2)cc1`, the “activity, negative = inhibition” value was 9.73% (inactive).
For the molecule `Fc1ccc(SCCc2ccncc2)cc1`, the AC50 is 0.562 µM (active).
Turning to `O=C(O)CN(CCN(CC(=O)O)CC(=O)O)CCN(CC(=O)O)CC(=O)O`, the AC50 entry was “inactive”.
In the case of `OC[C@@H]1O[C@@H](n2cnc3c(NC4CCCC4)ncnc32)[C@@H](O)[C@H]1O`, the “activity, negative = inhibition” value was -3.56% (inactive).
Still for that read-out and setting: the value for `Cc1cc(C)nc(NC(=O)c2cccc([N+](=O)[O-])c2C)n1` was -3.25% (inactive).
`Cc1ccc(C(=O)NC2CCCCCC2)cc1N1CCCC1=O`: the “activity, negative = inhibition” value is -22.9% (inactive).
`Cc1ccccc1-c1ccc2ncnc(NCc3cccs3)c2c1`: the AC50 was 2.51 µM (active).
Still for that read-out and setting: the same measure for `Cc1sc(=NC(=O)c2ccco2)n(C)c1-c1ccc(F)cc1`: 8.91 µM (active).
Turning to `Cc1nn(Cc2c(F)c(F)c(F)c(F)c2F)c(C)c1NC(=O)c1c(-c2ccccc2)nn(-c2ccccc2)c1C`, the “activity, negative = inhibition” value was 2.23% (inactive).
For the molecule `Clc1ccc(Cc2nc(-c3cccnc3)no2)cc1`, the AC50 was 1 µM (active).
For the molecule `Clc1ccc(-c2noc(CN3CCCCC3)n2)cc1`, the half-maximal activity concentration (AC50) was 0.631 µM (active).
As to `CNc1nc(C)cc(C)c1S(=O)(=O)c1ccc(C)cc1`, the “activity, negative = inhibition” value was -25.7% (inactive).
On to `O=C(O)COc1c(Cl)cc(Cl)c2cccnc12`, for which the activity, negative = inhibition is -1.3% [at 2.29 µM] (inactive).
In the case of `N#CCCn1c(=O)c(-c2cccs2)nc2cnc(Oc3cccc(Cl)c3)nc21`, the AC50 was 3.16 µM (active).
`O=C1CCCC2=C1C(c1ccc(OS(=O)(=O)c3ccc(Cl)cc3)cc1)C1=C(CCCC1=O)O2`: the “activity, negative = inhibition” value is -1.84% (inactive).
`CCN(CC)C(=O)COc1ccc(S(=O)(=O)N2CCOCC2)cc1`: the “activity, negative = inhibition” value was 2.65% (inactive).
On to `O=C(c1cn(-c2ccccc2)nc1-c1cccs1)N1CCOCC1`, for which the AC50 is 15.8 µM (active).
For the molecule `C[C@@H]1O[C@@H](O)[C@@H](O)[C@H](O)[C@H]1O`, the activity, negative = inhibition is -2.48% [at 11.4 µM] (inactive).
On to `O=C(/C=C\NCC(=O)c1ccccc1)c1ccccc1`, for which the AC50 is 5.01 µM (active).
For the molecule `CCc1ccc(N(C(=O)c2ccoc2C)C(C(=O)NC2CCCC2)c2ccc(OC)cc2)cc1` (stereo unspecified), the “activity, negative = inhibition” value is -10.9% (inactive).
Turning to `COC(=O)c1ccccc1NC(=O)c1ccc(COc2ccc(C)c(C)c2)o1`, the AC50 is 2.82 µM (active).
Turning to `NC(N)=N/N=C(/c1ccccc1)c1ccc(O)cc1O`, the AC50 was 3.16 µM (active).
Turning to `CCN(CC)CCn1c(=S)[nH]c2cc3c(cc2c1=O)OCO3`, the AC50 is 15.8 µM (active).
`COc1ccccc1CN1CCCC2(CCNCC2)C1`: the “activity, negative = inhibition” value was 9.9% (inactive).
Consider `O=c1c(-c2ccc(F)c(F)c2)nc2cncnc2n1C1CC1`, for which the half-maximal activity concentration (AC50) is 0.1 µM (active).
As to `CN(CCc1ccccn1)c1ccc2c(c1)Cc1ccccc1-2`, the AC50 was 0.631 µM (active).
As to `Cc1noc(C)c1-c1cc(NCc2ccccc2)ncn1`, the AC50 is 5.01 µM (active).
`Nc1c2c(nc3ccccc13)CCC[C@H]2O`: the AC50 was 10 µM (active).
